{
  "source": "PubChem BioAssay (EPA / NIEHS)",
  "note": "Records with an inconclusive call do not appear. Calls of active or inactive are those of the source. The calls were made as follows, unless noted: active = hit-call score of the fitted dose curve at least 0.9, where 1 is the maximum; inconclusive = response in the unintended direction; inactive = score below 0.9.",
  "data": [
    {"system": "not listed separately", "assay": "CCTE_Deisenroth_AIME_384WELL_CTox_Active: Cytotoxicity Assessment (CTOX) in CCTE's 384-well Estrogen Receptor Transactivation Assay with AIME metabolic competence (metabolism positive), Deisenroth Lab (AID 2284037);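 also: chemicals first conditioned 2 h by alginate-bound induced rat liver S9 before cells; activity means signal loss indicating cell death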", "method_in_brief": "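Cytotoxicity in VM7Luc4E2 breast cells, 24 hour, measured as protease-substrate fluorescence loss, after 2-hour metabolic conditioning with induced rat hepatic S9 in alginate microspheres. Concentrations 0.002 - 200 uM, 10 points, bidirectional fitting.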", "values": [
      {"smiles": "COc1ccc(N)cc1", "outcome": "inactive"},
      {"smiles": "Cc1cc(Cl)ccc1OC(C)C(=O)O", "note": "(centres undefined)", "outcome": "inactive"},
      {"smiles": "CC(C)O.CC(C)O.OCCN(CCO)CCO.OCCN(CCO)CCO.[Ti]", "outcome": "inactive"},
      {"smiles": "Oc1cc(Cl)c(Cl)cc1Cl", "AC50": "100 µM (active)"},
      {"smiles": "CCOc1ccc(N)cc1", "outcome": "inactive"},
      {"smiles": "O=C(CBr)c1ccc(O)cc1", "outcome": "inactive"},
      {"smiles": "CCCCCCCCCCCCc1cccc(S(=O)(=O)O)c1", "outcome": "inactive"},
      {"smiles": "CCN(CCO)CCO", "outcome": "inactive"},
      {"smiles": "CCC[CH2][Sn]([Cl])([Cl])[CH2]CCC", "AC50": "13.6 µM (active)"},
      {"smiles": "N#CS", "outcome": "inactive"},
      {"smiles": "Cc1cc(Cl)ccc1OCCCC(=O)O", "outcome": "inactive"},
      {"smiles": "N#CCC#N", "outcome": "inactive"},
      {"smiles": "O=c1[nH]c(=O)n(Cl)c(=O)n1Cl", "outcome": "inactive"},
      {"smiles": "Nc1ncn[nH]1", "outcome": "inactive"},
      {"smiles": "O=S1(=O)OC(c2cc(Br)c(O)c(Br)c2)(c2cc(Br)c(O)c(Br)c2)c2ccccc21", "AC50": "160 µM (active)"},
      {"smiles": "CNC(=O)O/N=C/C(C)(C)S(C)(=O)=O", "outcome": "inactive"}
    ]},
    {"target": "Estrogen receptor (Homo sapiens) (UniProt P03372)", "sequence (P03372 whole entry, looked up)": "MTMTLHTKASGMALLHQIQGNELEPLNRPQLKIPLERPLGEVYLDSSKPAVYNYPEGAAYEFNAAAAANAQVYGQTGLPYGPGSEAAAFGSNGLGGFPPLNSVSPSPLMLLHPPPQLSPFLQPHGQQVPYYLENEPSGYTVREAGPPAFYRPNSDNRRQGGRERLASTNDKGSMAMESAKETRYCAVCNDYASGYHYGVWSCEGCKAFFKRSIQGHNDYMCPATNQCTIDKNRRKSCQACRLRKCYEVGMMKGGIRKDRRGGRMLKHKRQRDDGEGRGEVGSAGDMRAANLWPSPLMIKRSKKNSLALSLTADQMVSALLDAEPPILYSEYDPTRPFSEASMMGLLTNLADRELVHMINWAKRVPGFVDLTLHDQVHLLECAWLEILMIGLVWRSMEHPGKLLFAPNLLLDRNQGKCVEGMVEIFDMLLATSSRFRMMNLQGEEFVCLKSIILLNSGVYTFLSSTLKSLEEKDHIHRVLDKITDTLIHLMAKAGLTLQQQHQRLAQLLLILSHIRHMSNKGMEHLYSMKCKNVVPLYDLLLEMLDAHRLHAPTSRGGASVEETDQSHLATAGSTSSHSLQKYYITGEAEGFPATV", "assay": "CCTE_Deisenroth_AIME_384WELL_LUC_Inactive: CCTE's 384-well Estrogen Receptor Transactivation Assay without AIME metabolic competence (ERTA luciferase; metabolism negative), Deisenroth Lab (AID 2284038);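 also: VM7Luc4E2 breast cells given medium preincubated 2 h with S9-free microspheres; hits raise estrogen receptor luciferase signal so potencies reflect agonists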", "method_in_brief": "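VM7Luc4E2 ER transactivation, luciferase bioluminescence after 24 h, using medium pre-incubated 2 h with S9-free alginate microspheres. Concentrations 0.002–200 uM; gain of signal fitted relative to 17beta-estradiol.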", "values": [
      {"smiles": "N#Cc1cccnc1", "outcome": "inactive"},
      {"smiles": "Cc1cc(Cl)ccc1OC(C)C(=O)O", "note": "(centres undefined)", "outcome": "inactive"},
      {"smiles": "O=C(O)COc1ccc(Cl)cc1", "outcome": "inactive"},
      {"smiles": "CCOc1ccc(N)cc1", "outcome": "inactive"},
      {"smiles": "CCN(CCO)CCO", "outcome": "inactive"},
      {"smiles": "N#CCC#N", "outcome": "inactive"},
      {"smiles": "CNC(=O)O/N=C/C(C)(C)S(C)(=O)=O", "outcome": "inactive"}
    ]},
    {"system": "not listed separately", "assay": "CCTE_Deisenroth_AIME_384WELL_CTox_Inactive: Cytotoxicity Assessment (CTOX) in CCTE's 384-well Estrogen Receptor Transactivation Assay without AIME metabolic competence (metabolism negative), Deisenroth Lab (AID 2284039);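 also: cell viability via live-cell protease substrate cleaved to fluorescent probe; cells exposed 24 h to medium preincubated 2 h with alginate-water beads without S9; loss of fluorescence signal means loss of viability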", "method_in_brief": "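Metabolism-negative arm: chemicals (10-point, 0.002 - 200 uM) preincubated 2 h with alginate-water lids, medium moved onto VM7Luc4E2 cells for 24 h. Fluorescent live-cell protease readout; bidirectional curve fit.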", "values": [
      {"smiles": "CC(C)O.CC(C)O.OCCN(CCO)CCO.OCCN(CCO)CCO.[Ti]", "outcome": "inactive"},
      {"smiles": "Oc1cc(Cl)c(Cl)cc1Cl", "outcome": "inactive"},
      {"smiles": "O=C(O)COc1ccc(Cl)cc1", "outcome": "inactive"},
      {"smiles": "CCOc1ccc(N)cc1", "outcome": "inactive"},
      {"smiles": "CN(C)C(=S)S", "outcome": "inactive"},
      {"smiles": "CCCCCCCCCCCCc1cccc(S(=O)(=O)O)c1", "outcome": "inactive"},
      {"smiles": "CCN(CCO)CCO", "outcome": "inactive"},
      {"smiles": "CCC[CH2][Sn]([Cl])([Cl])[CH2]CCC", "AC50": "9.65 µM (active)"},
      {"smiles": "N#CS", "outcome": "inactive"},
      {"smiles": "Cc1cc(Cl)ccc1OCCCC(=O)O", "outcome": "inactive"},
      {"smiles": "COc1ccccc1N", "outcome": "inactive"},
      {"smiles": "N#CCC#N", "outcome": "inactive"},
      {"smiles": "O=S1(=O)OC(c2cc(Br)c(O)c(Br)c2)(c2cc(Br)c(O)c(Br)c2)c2ccccc21", "outcome": "inactive"},
      {"smiles": "Clc1cccc(Cl)c1", "outcome": "inactive"},
      {"smiles": "CNC(=O)O/N=C/C(C)(C)S(C)(=O)=O", "outcome": "inactive"}
    ]},
    {"system": "not listed separately", "assay": "CCTE_Shafer_MEA_dev_active_electrodes_number: CCTE's Neural Network Formation Assay for Number of Active Electrodes, Shafer Lab (AID 2284040);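 as to AC50: potency for loss of active electrodes versus DMSO so lower counts are hits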", "method_in_brief": "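Counts electrodes per well firing at least 5 spikes/min, recorded on days 5, 7, 9 and 12 in rat cortical cultures dosed continuously from plating (treatment refreshed DIV 5, 9). Value is the area under the curve over recordings, fitted downward relative to DMSO.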", "values": [
      {"smiles": "Cc1ccccc1OP(=O)(Oc1ccccc1C)Oc1ccccc1C", "AC50": "20.2 µM (active)"},
      {"smiles": "FC(F)OCC(F)(F)C(F)(F)F", "outcome": "inactive"},
      {"smiles": "NC(=O)c1ccc(N)nc1", "AC50": "6.3 µM (active)"},
      {"smiles": "CC(C)[C@@H](Nc1ccc(C(F)(F)F)cc1Cl)C(=O)OC(C#N)c1cccc(Oc2ccccc2)c1", "note": "(some centres undefined)", "AC50": "14.5 µM (active)"},
      {"smiles": "Cc1cc(C(F)(C(F)(F)F)C(F)(F)F)ccc1NC(=O)c1cccc(I)c1C(=O)NC(C)(C)CS(C)(=O)=O", "AC50": "11.3 µM (active)"},
      {"smiles": "O=S(=O)(F)C(F)(F)C(F)(F)C(F)(F)C(F)(F)F", "outcome": "inactive"},
      {"smiles": "OC(Cc1ccccc1Cl)(Cn1[nH]cnc1=S)C1(Cl)CC1", "note": "(centres undefined)", "AC50": "37.1 µM (active)"},
      {"smiles": "CCOCn1c(-c2ccc(Cl)cc2)c(C#N)c(Br)c1C(F)(F)F", "AC50": "4.74 µM (active)"},
      {"smiles": "C=CCOC(F)(C(F)(F)F)C(F)(F)F", "outcome": "inactive"},
      {"smiles": "CNC(=O)CSP(=O)(OC)OC", "outcome": "inactive"},
      {"smiles": "CC1(C)[C@H](C(=O)O[C@H](C#N)c2cccc(Oc3ccccc3)c2)[C@@H]1/C=C(\\Cl)C(F)(F)F", "AC50": "12.9 µM (active)"}
    ]},
    {"target": "Estrogen receptor (Homo sapiens) (UniProt P03372)", "assay": "CCTE_Deisenroth_AIME_384WELL_LUC_Shift: CCTE's 384-well Estrogen Receptor Transactivation Assay with AIME metabolic competence data shift (ERTA luciferase; difference in metabolism positive and negative), Deisenroth Lab (AID 2284041; active = hit-call score of the fitted dose curve at least 0.9, where 1 is the maximum; inactive = score below 0.9;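 also: shift is response with S9 minus without S9 so positive means metabolism raised ER signal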)", "method_in_brief": "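Test chemicals (0.002–200 uM, 10-point) were pre-incubated 2 h with alginate microspheres containing phenobarbital/beta-naphthoflavone-induced male Sprague Dawley rat liver S9 or water, then medium was transferred to VM7Luc4E2 cells for 24 h luciferase readout; shift = S9-positive minus S9-negative normalized response.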", "values": [
      {"smiles": "N#Cc1cccnc1", "outcome": "inactive"},
      {"smiles": "Cc1cc(Cl)ccc1OC(C)C(=O)O", "note": "(centres undefined)", "outcome": "inactive"},
      {"smiles": "O=C(O)COc1ccc(Cl)cc1", "outcome": "inactive"},
      {"smiles": "CCOc1ccc(N)cc1", "outcome": "inactive"},
      {"smiles": "CC(=Cc1ccccc1)[N+](=O)[O-]", "outcome": "inactive"},
      {"smiles": "CCN(CCO)CCO", "outcome": "inactive"},
      {"smiles": "CCC[CH2][Sn]([Cl])([Cl])[CH2]CCC", "outcome": "inactive"},
      {"smiles": "N#CCC#N", "outcome": "inactive"},
      {"smiles": "O=S1(=O)OC(c2cc(Br)c(O)c(Br)c2)(c2cc(Br)c(O)c(Br)c2)c2ccccc21", "outcome": "inactive"},
      {"smiles": "CNC(=O)O/N=C/C(C)(C)S(C)(=O)=O", "outcome": "inactive"}
    ]},
    {"system": "not listed separately", "assay": "CCTE_Shafer_MEA_dev_burst_rate: CCTE's Neural Network Formation Assay for Burst Rate, Shafer Lab (AID 2284042; active = hit-call score of the fitted dose curve at least 0.9, where 1 is the maximum; inactive = score below 0.9;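 as to AC50: potency for loss of burst rate below DMSO control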)", "method_in_brief": "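Cells plated, treated day 0; recorded DIV 5, 7, 9, 12; fed and re-treated DIV 5, 9. Endpoint: bursts per recording time, active-electrode well mean, trapezoidal AUC, fitted in decreasing direction against DMSO baseline.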", "values": [
      {"smiles": "Cc1ccccc1OP(=O)(Oc1ccccc1C)Oc1ccccc1C", "outcome": "inactive"},
      {"smiles": "FC(F)OCC(F)(F)C(F)(F)F", "outcome": "inactive"},
      {"smiles": "NC(=O)c1ccc(N)nc1", "AC50": "8.62 µM (active)"},
      {"smiles": "C=CC(F)(C(F)(F)F)C(F)(F)C(F)(F)F", "note": "(centres undefined)", "outcome": "inactive"},
      {"smiles": "CC(=O)C(F)(F)C(F)(F)F", "outcome": "inactive"},
      {"smiles": "CC(C)[C@@H](Nc1ccc(C(F)(F)F)cc1Cl)C(=O)OC(C#N)c1cccc(Oc2ccccc2)c1", "note": "(some centres undefined)", "outcome": "inactive"},
      {"smiles": "Cc1cc(C(F)(C(F)(F)F)C(F)(F)F)ccc1NC(=O)c1cccc(I)c1C(=O)NC(C)(C)CS(C)(=O)=O", "outcome": "inactive"},
      {"smiles": "O=S(=O)(F)C(F)(F)C(F)(F)C(F)(F)C(F)(F)F", "outcome": "inactive"},
      {"smiles": "OC(Cc1ccccc1Cl)(Cn1[nH]cnc1=S)C1(Cl)CC1", "note": "(centres undefined)", "AC50": "29.4 µM (active)"},
      {"smiles": "CCOCn1c(-c2ccc(Cl)cc2)c(C#N)c(Br)c1C(F)(F)F", "AC50": "4.86 µM (active)"},
      {"smiles": "C=CCOC(F)(C(F)(F)F)C(F)(F)F", "outcome": "inactive"},
      {"smiles": "CNC(=O)CSP(=O)(OC)OC", "outcome": "inactive"},
      {"smiles": "CS(=O)(=O)c1ccc(C(=O)C2C(=O)CCCC2=O)c(Cl)c1COCC(F)(F)F", "outcome": "inactive"},
      {"smiles": "CC1(C)[C@H](C(=O)O[C@H](C#N)c2cccc(Oc3ccccc3)c2)[C@@H]1/C=C(\\Cl)C(F)(F)F", "outcome": "inactive"},
      {"smiles": "CC(F)(F)CC(F)(F)F", "outcome": "inactive"}
    ]}
  ]
}
